In PubChem BioAssay (Tox21):
Inconclusive results are not listed. Calls of active or inactive are those of the source. Unless noted, the call rests on the fitted dose curve; in most records, active means well fitted curve in the direction sought with a large enough effect in the repeat runs; inconclusive means weak or mixed curves; inactive means no such curve, though single readings can be large; an effect the other way counts as inactive or inconclusive.

Columns and labels:
[1] = qHTS assay to identify small molecule antagonists of the estrogen related receptor (ERR) signaling pathway from Tox21 library - cell viability counter screen (AID 1224834); further: nearly all actives have a fitted effect of over 30% in size
Outline: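 Viability readout (CellTiter-Fluor fluorescence, 30 min at 37 C) multiplexed with the ERR assay; cells treated 17.5 h at 37 C with compounds delivered in DMSO.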

[2] = target: Luciferin 4-monooxygenase (Photinus pyralis) (UniProt P08659); experiment: qHTS assay to identify small molecule inhibitors of firefly luciferase (AID 1224835); further: nearly all actives have a fitted effect of over 25% in size
Outline: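 Biochemical qHTS: compounds run as interplate titrations against purified firefly enzyme, with D-luciferin and ATP each at its KM concentration. Light output recorded by CCD imaging.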

[3] = qHTS assay to identify small molecule agonists of the constitutive androstane receptor (CAR) signaling pathway - cell viability counter screen (AID 1224836); further: nearly all actives have a fitted effect of over 45% in size
Outline: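 23 h treatment, 37 C, 5% CO2. Cell line: HepG2 stably expressing hCAR with a CYP2B6-2.2kb construct. Co-treatment: PK11195, 0.75 uM final. Read-out: CellTiter-Fluor fluorescence intensity.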

[4] = qHTS assay to identify small molecule antagonists of the constitutive androstane receptor (CAR) signaling pathway - cell viability counter screen (AID 1224837); further: nearly all actives have a fitted effect of over 45% in size
Outline: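 Fluorescence from CellTiter-Fluor served as the viability signal. Human hepatoma HepG2 cells stably bearing hCAR and CYP2B6-2.2kb received compound plus CITCO (50 nM final) for 23 hr.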

[5] = target: Nuclear receptor subfamily 1 group I member 3 (Homo sapiens) (UniProt Q14994); experiment: qHTS assay to identify small molecule antagonists of the constitutive androstane receptor (CAR) signaling pathway (AID 1224838);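 further: HepG2 cells stably expressing hCAR with CYP2B6 luciferase reporter stimulated by CITCO; nearly all actives have a fitted effect of over 40% in size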
Outline: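 Quantitative HTS in double-stable HepG2-CYP2B6-hCAR cells. After 4 h plating, cells get compound (15 concentrations) and CITCO at 50 nM final, incubate 24 h at 37 C, then ONE-Glo luminescence is read.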

[6] = target: Nuclear receptor subfamily 1 group I member 3 (Homo sapiens) (UniProt Q14994); experiment: qHTS assay to identify small molecule agonists of the constitutive androstane receptor (CAR) signaling pathway (AID 1224839);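 further: HepG2 cells stably carrying human CAR and a CYP2B6 luciferase reporter; nearly all actives have a fitted effect of over 15% in size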
Outline: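 Compounds tested at 15 concentrations on HepG2 cells stably harbouring hCAR and CYP2B6-2.2kb reporter constructs, co-treated with PK11195 (0.75 uM final), 24 h at 37 C; luminescent reporter signal quantified.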

[7] = qHTS assay to identify small molecule antagonists of the estrogen related receptor signaling pathway with the pleiotropic PPARgamma coactivator (PGC) from Tox21 10K library - cell viability counter screen (AID 1224840; active means well fitted cell-killing curve with a large enough effect in the repeat runs, not every such curve was filed as active; further: nearly all actives have a fitted effect of over 40% in size)
Outline: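 Compounds in DMSO, alongside positive and negative controls, were pinned onto PGC/ERR cells (2,000 per well). Exposure lasted 17.5 hours at 37 C, followed by a 30-minute CellTiter-Fluor incubation and fluorescence reading.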

[8] = qHTS assay to identify small molecule antagonists of the estrogen related receptor signaling pathway with the pleiotropic PPARgamma coactivator (PGC) from Tox21 10K library (AID 1224841; call rule not given here; further: actives are mostly falling curves and most rising ones were filed inactive; nearly all actives have a fitted effect of over 50% in size)
Outline: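 Compound exposure ran 18 hours at 37 C in PGC/ERR cells (2,000/well) that had first rested 6 hours in a 37 C/5% CO2 incubator. Luciferase activity was then detected with One-Glo after a 30-minute room-temperature step.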

[9] = qHTS assay to identify small molecule agonists of the estrogen related receptor signaling pathway with the pleiotropic PPARgamma coactivator (PGC) from Tox21 10K library (AID 1224842); further: nearly all actives have a fitted effect of over 15% in size
Outline: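 PGC/ERR reporter cell line, 2,000 cells per well, incubated 6 h at 37 C before 23 nL compound in DMSO was added. After 18 h at 37 C, One-Glo luminescence read following 30 min at room temperature.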

[10] = qHTS assay to identify small molecule agonists of the hypoxia (HIF-1) signaling pathway - cell viability counter screen (AID 1224844; calls by dose curve; further: nearly all actives have a fitted effect of over 50% in size)
Outline: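 Luminescent ATP content (CellTiter-Glo, 30 min, room temperature) served as the viability measure in HRE-bla ME-180 cells exposed to compounds for 17 hrs in low-serum medium (0.5% dialyzed FBS).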

[11] = qHTS assay to identify small molecule agonists of H2AX (AID 1224845; active means well fitted activation curve with a large enough effect in the signal ratio in the repeat runs, not every such curve was filed as active; the % refers to the signal ratio)
Outline: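 Wild-type CHO-K1 cells, plated overnight, exposed 3hr at 37C to 15 concentrations (0.76% DMSO final). Lysed, then HTRF anti-pH2AX (S139) cryptate and anti-H2AX-d2 antibodies, 24 hr room temperature; 665/620 nm emission read.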

[12] = qHTS assay to identify small molecule agonists of the hypoxia (HIF-1) signaling pathway (AID 1224846; active means well fitted activation curve with a large enough effect in the signal ratio in the repeat runs, not every such curve was filed as active; the % refers to the signal ratio)
Outline: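 Measured by blue/green FRET after loading CCF4-AM: beta-lactamase expressed from a hypoxia response element in ME-180 cells. Test agents were delivered in DMSO and left 17 hrs; cells had been plated 5 hrs earlier in low-serum (0.5% dialyzed FBS) medium.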

[13] = qHTS assay to identify small molecule agonists of H2AX - cell viability counter screen (AID 1224847; calls by dose curve; further: top concentration of the series differs between compounds; nearly all actives have a fitted effect of over 30% in size)
Outline: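 Compounds tested at 15 concentrations were incubated 3 hr at 37C with wild-type CHO-K1 cells; cellular ATP-based luminescence (CellTiter-Glo) indicated viability.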

[14] = qHTS assay to identify small molecule antagonists of the estrogen related receptor (ERR) signaling pathway from Tox21 library (AID 1224848); further: nearly all actives have a fitted effect of over 50% in size
Outline: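 Luminescent reporter read-out (ONE-Glo) from NTP's ERR cell line after 18 h treatment at 37 C with DMSO-dissolved Tox21 compounds; cells pre-plated 6 h beforehand at 2,000 per well.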

[15] = qHTS assay to identify small molecule agonists of the estrogen related receptor (ERR) signaling pathway from Tox21 library (AID 1224849; calls by dose curve; further: nearly all actives have a fitted effect of over 15% in size); conditions: ERR reporter cell line, ONE-Glo luciferase, 18 h; at 92.4 µM (top of the series) unless noted
Outline: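 We plated ERR reporter cells, waited 6 h, added compounds in DMSO by pin tool and incubated them 18 h at 37 C. ONE-Glo was then added and luminescence read after 30 min.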

[16] = qHTS RealTime-Glo MT Cell Viability Assay in HepG2 cells - 24 hour (AID 1224867); further: nearly all actives have a fitted effect of over 50% in size
Outline: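 Luminescence read-out: viable HepG2 cells reduce a prosubstrate to a NanoLuc substrate, giving a signal proportional to live cell number. Reads taken at 0, 8, 16, 24, 32 and 40 h of compound exposure at 37 C.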

[17] = qHTS RealTime-Glo MT Cell Viability Assay in HEK293 cells - 32 hour (AID 1224868)
Outline: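 Nonlytic real-time viability readout: viable cells convert prosubstrate to NanoLuc substrate, giving luminescence proportional to live cell number. HEK293, 600 cells/well, compound added after 5 h, continuous culture at 37 C.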

[18] = A CellTox Green Cytotoxicity Assay to monitor cytotoxicity in HEK293 cells - 0 hour (AID 1224869); further: nearly all actives have a fitted effect of over 50% in size
Outline: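 Each value comes from one timepoint of a single continuous run in which HEK293 cells with CellTox Green were exposed to compound for up to 40 h at 37 C, dye fluorescence rising with cell death.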

[19] = qHTS RealTime-Glo MT Cell Viability Assay in HepG2 cells - 40 hour (AID 1224870); further: nearly all actives have a fitted effect of over 50% in size
Outline: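 HepG2 cells (600/well) mixed with RealTime-Glo MT reagent, settled 5 h at 37 C/5% CO2 before compound addition. Nonlytic NanoLuc luminescence from viable-cell prosubstrate reduction read repeatedly during 40 h treatment at 37 C.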

[20] = target: Thyrotropin receptor (Homo sapiens) (UniProt P16473); experiment: qHTS assay to identify small molecule agonists of the thyroid stimulating hormone receptor (TSHR) signaling pathway (AID 1224843; calls by dose curve; further: nearly all actives have a fitted effect of over 45% in size)
Outline: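 Steps: seed 800 TSHR-HEK293 cells per well; add test compound and hold 30 min at ambient temperature; dispense cAMP-d2 then anti-cAMP cryptate; incubate 1 h at ambient; measure fluorescence intensity.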
On the % scale 0 is the no-effect control and ±100 the full control effect.

Chain of Luciferin 4-monooxygenase (Photinus pyralis) (P08659 whole entry, looked up): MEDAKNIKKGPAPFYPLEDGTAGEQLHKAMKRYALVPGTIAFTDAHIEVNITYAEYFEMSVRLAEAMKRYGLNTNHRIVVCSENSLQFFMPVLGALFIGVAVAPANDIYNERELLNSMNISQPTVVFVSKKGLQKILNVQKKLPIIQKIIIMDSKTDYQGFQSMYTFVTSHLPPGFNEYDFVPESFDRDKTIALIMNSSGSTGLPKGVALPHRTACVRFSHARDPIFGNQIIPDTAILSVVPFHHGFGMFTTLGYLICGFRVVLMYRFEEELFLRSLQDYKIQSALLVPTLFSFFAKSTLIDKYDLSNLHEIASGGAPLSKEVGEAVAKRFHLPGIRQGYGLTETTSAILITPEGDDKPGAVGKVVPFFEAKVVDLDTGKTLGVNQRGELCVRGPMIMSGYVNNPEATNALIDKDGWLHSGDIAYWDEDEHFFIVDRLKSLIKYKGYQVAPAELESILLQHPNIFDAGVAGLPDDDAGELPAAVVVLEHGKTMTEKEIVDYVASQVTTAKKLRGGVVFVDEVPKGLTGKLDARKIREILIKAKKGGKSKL
Chain of Nuclear receptor subfamily 1 group I member 3 (Homo sapiens) (Q14994 whole entry, looked up): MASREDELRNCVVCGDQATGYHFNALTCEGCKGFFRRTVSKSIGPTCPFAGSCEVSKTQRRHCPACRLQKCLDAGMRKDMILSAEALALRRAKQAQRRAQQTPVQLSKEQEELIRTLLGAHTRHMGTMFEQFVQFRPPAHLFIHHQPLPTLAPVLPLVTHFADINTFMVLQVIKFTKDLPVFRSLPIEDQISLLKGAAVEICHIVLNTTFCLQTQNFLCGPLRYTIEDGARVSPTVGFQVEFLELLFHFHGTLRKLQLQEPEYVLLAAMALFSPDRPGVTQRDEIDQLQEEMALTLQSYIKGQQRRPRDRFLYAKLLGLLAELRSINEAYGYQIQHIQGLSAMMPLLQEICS
Chain of Thyrotropin receptor (Homo sapiens) (P16473 whole entry, looked up): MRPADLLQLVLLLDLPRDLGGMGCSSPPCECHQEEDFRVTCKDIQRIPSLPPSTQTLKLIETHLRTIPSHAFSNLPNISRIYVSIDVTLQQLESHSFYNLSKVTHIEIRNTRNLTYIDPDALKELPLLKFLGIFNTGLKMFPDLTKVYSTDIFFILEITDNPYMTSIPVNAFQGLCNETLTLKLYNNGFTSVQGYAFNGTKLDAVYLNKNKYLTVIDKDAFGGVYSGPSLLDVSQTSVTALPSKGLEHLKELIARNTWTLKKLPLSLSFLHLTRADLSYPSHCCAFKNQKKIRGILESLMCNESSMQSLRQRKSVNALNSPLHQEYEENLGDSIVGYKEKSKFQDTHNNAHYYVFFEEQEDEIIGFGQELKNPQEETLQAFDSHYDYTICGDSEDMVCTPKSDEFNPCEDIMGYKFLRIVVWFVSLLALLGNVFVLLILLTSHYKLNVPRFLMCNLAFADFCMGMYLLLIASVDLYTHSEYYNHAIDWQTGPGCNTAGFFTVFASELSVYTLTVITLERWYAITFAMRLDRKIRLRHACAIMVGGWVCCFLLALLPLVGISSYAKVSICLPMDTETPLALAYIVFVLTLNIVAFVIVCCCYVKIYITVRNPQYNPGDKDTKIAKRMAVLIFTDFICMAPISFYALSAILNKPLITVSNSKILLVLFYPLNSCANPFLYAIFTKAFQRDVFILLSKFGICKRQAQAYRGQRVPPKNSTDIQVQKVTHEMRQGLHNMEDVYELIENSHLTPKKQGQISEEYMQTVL

CCCCCOC(=O)CCCCC
inactive: Potency [1] | Potency [2] | Potency [3] | Potency [4] | Potency [5] | Potency [6] | Potency [7] | Potency [8] | outcome [9] | Potency [10] | outcome [11] | outcome [12] | Potency [13] | Potency [14] | activity change, positive = activation [15] 0.374% | Potency [16] | Potency [17] | Potency [18] | Potency [19]

COC(=O)c1cc(C(=O)OC)cc(S(=O)(=O)O)c1
inactive: Potency [1] | Potency [2] | Potency [3] | Potency [4] | Potency [5] | Potency [6] | Potency [7] | Potency [8] | outcome [9] | Potency [10] | outcome [11] | outcome [12] | Potency [13] | Potency [14] | activity change, positive = activation [15] 0.501% | Potency [16] | Potency [17] | Potency [19]

CCOC(C)(C)C
inactive: Potency [1] | Potency [2] | Potency [3] | Potency [4] | Potency [5] | Potency [6] | Potency [7] | Potency [8] | outcome [9] | Potency [10] | outcome [11] | outcome [12] | Potency [13] | Potency [14] | activity change, positive = activation [15] 3.27% | Potency [16] | Potency [17]

CCCCCCCCCCCCCC=O
inactive: viability change, negative = cytotoxic [1] 1.13% [at 8.39 µM] | activity change, negative = inhibition [2] 3.28% [at 10.5 µM] | viability change, negative = cytotoxic [3] -0.0726% [at 8.39 µM] | activity change, negative = cytotoxicity [4] 6.66% [at 8.39 µM] | activity, negative = inhibition [5] -13.4% [at 8.39 µM] | activation [6] -0.0217% [at 8.39 µM] | viability change, negative = cytotoxic [7] 5.18% [at 8.39 µM] | activity, negative = inhibition [8] 11.8% [at 8.39 µM] | activation [9] -0.504% [at 8.39 µM] | activity change, negative = cytotoxicity [10] 0.368% [at 6.97 µM] | activation (H2AX phosphorylation) [11] -4.49% [at 14 µM] | activation [12] -0.206% [at 7.01 µM] | activity change, negative = cytotoxicity [13] 0.845% [at 14 µM] | activity, negative = inhibition [14] -0.715% [at 8.39 µM] | activity change, positive = activation [15] -0.514% [at 8.39 µM] | activity change, negative = cytotoxicity [16] -6.68% [at 6.97 µM] | activity change, negative = cytotoxic [17] 5.71% [at 6.97 µM] | cytotoxicity [18] -4.46% [at 6.97 µM] | activity change, negative = cytotoxic [19] -13.1% [at 6.97 µM]

CCCCCCCCCCCCCCCCC
inactive: Potency [1] | Potency [2] | Potency [3] | Potency [4] | Potency [5] | Potency [6] | Potency [7] | Potency [8] | outcome [9] | Potency [10] | outcome [11] | outcome [12] | Potency [13] | Potency [14] | activity change, positive = activation [15] -0.135% | Potency [16] | Potency [17] | Potency [18] | Potency [19]

C=C(C)C(=O)OCCCCCCCC(C)C
inactive: Potency [1] | Potency [2] | Potency [3] | Potency [4] | Potency [5] | Potency [6] | Potency [7] | Potency [8] | outcome [9] | Potency [20] | Potency [10] | outcome [11] | Potency [13] | Potency [14] | Potency [16] | Potency [17] | Potency [18] | Potency [19]
